# From PubChem BioAssay AID504905 (The Scripps Research Institute Molecular Screening Center, 2011)
# Some of the results follow. Activity calls are given as the source filed them. Cut-off read from the data, not from the text of the source: active = activation above about 17%; inactive = the rest.
# Molecular target: 5-hydroxytryptamine receptor 5A (Homo sapiens) (UniProt P47898)
# Experiment: HTR5A agonists in cells, counter-screen for OPRM1-OPRD1 heterodimer agonist project, cell-based, luminescence (AID 504905);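 note: 0% = vehicle-treated cells and 100% = reference agonist response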
# Settings: HTR5A agonist counterscreen, at 9.3 µM, stronger effect = higher value
# 5-hydroxytryptamine receptor 5A (Homo sapiens), sequence (P47898 whole entry, looked up): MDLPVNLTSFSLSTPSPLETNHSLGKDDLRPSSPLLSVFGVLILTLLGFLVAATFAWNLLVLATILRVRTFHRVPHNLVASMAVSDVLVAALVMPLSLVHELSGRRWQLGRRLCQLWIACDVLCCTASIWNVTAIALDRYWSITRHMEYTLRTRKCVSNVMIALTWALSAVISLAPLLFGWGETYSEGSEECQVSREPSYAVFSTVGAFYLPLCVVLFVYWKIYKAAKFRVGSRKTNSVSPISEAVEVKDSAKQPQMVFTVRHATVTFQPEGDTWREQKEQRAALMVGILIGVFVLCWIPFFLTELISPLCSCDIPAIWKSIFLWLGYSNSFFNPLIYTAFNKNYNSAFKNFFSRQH
row,SMILES,activation
1,COC1C(O)C(C)OC(OC2CCC3(C=O)C(CCC4C3CCC3(C)C(C5=CC(=O)OC5)CCC43O)C2)C1O (centres undefined),13.7% (inactive)
2,CCC1(C)CC(CCNCc2ccc(N(C)C)cc2)(c2ccc(F)cc2)CCO1 (centres undefined),0.44% (inactive)
3,C[C@]12CC[C@H](O)C[C@H]1CC[C@@H]1C2CC[C@]2(C)[C@@H](C3=CC(=O)OC3)[C@@H](O)C[C@]12O (some centres undefined),-0.48% (inactive)
4,CCOC(=O)C1(CCc2ccccc2)CCN(Cc2ccco2)CC1,3.8% (inactive)
